Compound activity from PubChem.
Pf growth 48h = P. falciparum growth inhibition at 48 hours (one generation). P. falciparum luciferase growth in erythrocytes, 48 h. Potency, µM (top dose mostly 28.7 µM), inactives show top-dose activity change, negative = inhibition, actives largely listed as inhibitors. 310,000 tested, 5.9% active. AID 504832; note: potency is the fitted concentration of half-maximal effect; % is set by controls: 0 for no effect and ±100 for the full control effect
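First compound was added to culture medium, then infected red cells at 0.1% parasitemia and 2% hematocrit (final). After incubation at 37 C under 5% CO2, luciferase detection reagent was dispensed and light output recorded.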
Sm TGR inh = S. mansoni TGR enzyme inhibition | 360,000 tested, 3% active | AID 485364 | Q962Y6 | purified TGR, DTNB reduction, TNB absorbance 405 nm | Potency, µM (doses to about 114 µM), for the others: top-dose activity change, negative = inhibition, usual class: inhibitors; note: potency is the fitted concentration of half-maximal effect; % is set by controls: 0 for no effect and ±100 for the full control effect; nearly all actives have a fitted effect of over 60% in size
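TGR 20 nM + NADPH 100 uM (dispensed conc.), cpd preinc 15 min RT; start with NADPH (500 uM addition) then DTNB (15 mM addition). Kinetic TNB absorbance, 405 nm filter. Four-parameter Hill fit across titration.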
SARS PLP yeast = SARS-CoV PLP inhibition in yeast. 330,000 tested, 0.19% active. S. cerevisiae expressing SARS-CoV PLpro, growth rescue. Potency, µM (titrated, usually from 32.9 µM), inactives show top-dose activity, positive = growth rescue, hits mostly activators; calls by dose curve; note: potency is the fitted concentration of half-maximal effect; 0% is about no effect; nearly all actives have a fitted effect of over 55% in size
Pf growth 96h = inhibits malaria parasite growth, 96 h. P. falciparum luciferase reporter growth, 96 h. Potency, µM (top dose mostly 28.7 µM), for inactives: at the highest dose activity change, negative = inhibition, actives largely listed as inhibitors. 320,000 tested, 6.9% active; note: potency is the fitted concentration of half-maximal effect; % is set by controls: 0 for no effect and ±100 for the full control effect
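Readout is luminescence from an integrated firefly luciferase in P. falciparum. Red cells, 2% hematocrit and 0.05% parasitemia final, were cultured with compound through two parasite generations (96 hours) at 37 C, 5% CO2.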
HCMV antiviral = inhibitors of human cytomegalovirus; HFF cells, HCMV-luciferase reporter, 72 h; hits give low values; activity change, negative = inhibition, % at 57.5 µM; 410,000 tested, 4.5% active; AID 1259415; in the data active = activity change below about -60%; inconclusive = no clear call, values can overlap the other calls; inactive = above about -39%; note: % is set by controls: 0 for no effect and ±100 for the full control effect
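Human foreskin fibroblasts infected with luciferase-reporter HCMV at MOI 1 PFU/cell, compounds at two doses. Luciferase measured 72 h post infection; normalized to buffer-only basal and Salinomycin (10uM) controls.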
HCV inhibitor = blocks hepatitis C virus. Potency, µM (doses to about 41.8 µM), for the others: top-dose activity change, negative = inhibition, usual class: inhibitors. 340,000 tested, 3.4% active. AID 651820. Huh7.5.1 HCVcc-Cre infection, luciferase reporter, 44 h; note: potency is the fitted concentration of half-maximal effect; % is set by controls: 0 for no effect and ±100 for the full control effect
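Infectious HCV cell culture screen: compound-treated cells (1,000/well, pre-plated 4 h) are infected with HCVcc-Cre at roughly 0.5 moi and grown 44 h. Infection is quantified by luciferase signal after 15 min substrate incubation at room temperature.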
* = called active by the depositor; i = inactive; ? = inconclusive; . = not tested or not shown; ! = not confirmed by another sample; [ ] = dose if it differs, or a comment. Hits are enriched below; roughly 15% of the tested compounds scored in any of these assays. Unless noted, calls come from the whole dose curve; as a rule, active = well fitted curve in the direction sought with a large enough effect; inconclusive = small, poorly fitted or top-dose-only effect, or another doubt; inactive = no such curve, though single readings can be large; an effect the other way counts as inactive or inconclusive.

SMILES	Pf growth 48h	Sm TGR inh	SARS PLP yeast	Pf growth 96h	HCMV antiviral	HCV inhibitor
COc1ccc(CNc2nc3ccccc3n2C)c(OC)c1	139%	0%	-1%	101%	63	-5%
O=C(/C=C/c1ccc([N+](=O)[O-])cc1)Nc1cccc(S(=O)(=O)NC2=NCCCCC2)c1	.	.	1%	.	-39	25µM*
O=C(C[C@H]1C/C=C\CCC(=O)O[C@@H](c2ccccc2)CNC1=O)NCCO	.	.	5%	.	-10	14%
CC(C)C(=O)N1CCN(c2ccccc2NC(=O)c2ccc3c(c2)OCCO3)CC1	.	.	.	.	.	7%
O=C(CCc1nnc(CCCc2ccccc2)o1)NCCc1ccco1	21%	-21%	-1%	9.3µM*	-19	-4%
CCOC(=O)[C@]12CCCC=C1N(Cc1cccc3ccccc13)C(=O)[C@H](CC(=O)N1CCSCC1)C2	.	.	.	.	-16	.
Cn1c(-c2ccccc2)c(C#Cc2ccc(N)cc2)c2ccccc21	.	.	-12%	.	-19	?
CC(=O)c1ccc2noc(-c3ccc(Cl)cc3)c2c1	-7%	28µM*	-2%	-2%	-62*	0%
COc1ccc([N+](=O)[O-])cc1NC(=O)C(C)OC(=O)/C=C/c1ccco1 (configuration not stated)	9%	50µM*	15%	-19%	-8	-10%
COc1ccc(NC(=O)Nc2c(SC)nsc2SC)cc1	10%	?	1%	?	-25	24%
CC(=O)NC(NC(C)=O)c1cccc(OCc2ccccc2)c1	13%	-2%	-3%	-1%	-68*	4%
Clc1ccc(C2=Nc3cc(Cl)ccc3OC2)cc1	8%	-4%	0%	29%	13	3%
CC(C)(C)OC(=O)NCCc1nnc(SCc2ccccc2Cl)o1	?	-27%	3%	-4%[5.75 µM]	14	0%
Cc1cc2nc(C(=O)NC3CCCCC3)c(-c3cccc(Br)c3)nc2cc1C	.	.	.	.	28	.
Cc1cccn2c(=O)c3cc(C(=O)NCCN4CCOCC4)c(=N)n(CCc4ccccc4)c3nc12	0.47µM*	-1%	-1%	-8%	-85*	?
O=C(COC(=O)CCc1c[nH]c2ccccc12)Nc1ccccc1	18%	1%	0%	26%	-2	15%
NC(=O)C1CCCN(CC(O)COCc2ccc(Cl)cc2)C1 (configuration not stated)	.	1%	-2%	10%	5	9%
Cc1ccc(-c2csc(NC(=O)c3cccc(N4C(=O)CCC4=O)c3)n2)o1	-2%	8.9µM*	27%	24%	.	?
CCCCNc1nc2ccccc2n1CC(=O)Nc1c(C)cccc1CC	-24%	-15%	21%	?	0	-12%
COc1ccc(N(C(=O)CNC(=O)c2ccco2)C(C(=O)NC2CCCC2)c2ccncc2)cc1 (configuration not stated)	11%	.	0%	2.6µM*	-10	-28%
Cc1cc(N2CCCC2)nc2ccc(NC(=S)NCCCOC(C)C)cc12	?	20µM*	-3%	?	?	?
CCCCc1ccc(-c2c(C#N)c(N)nc3c2CCCC3)s1	?	5%	1%	13µM*	10	13%
COc1ccc(NC(=O)c2cc(S(=O)(=O)N3CCCCC3)ccc2OC)cc1	-3%	-13%	.	?	-73*	-12%
Cc1cc(C(=O)C(C)OC(=O)c2ccc(NC(=O)CC#N)cc2)c(C)n1-c1ccccc1 (configuration not stated)	13µM*	6%	7%	8.3µM*	-63*	?
CCCCC(=O)OC1=C(C(=O)c2ccccc2)N(C)S(=O)(=O)c2ccccc21	.	-28%	.	.	11	.
SMILES	Pf growth 48h	Sm TGR inh	SARS PLP yeast	Pf growth 96h	HCMV antiviral	HCV inhibitor
COCCNC(=O)C1CCCN(C(=O)C2(c3ccc(Cl)cc3)CCCC2)CC1 (configuration not stated)	.	.	.	.	5	.
CCN1CCN(Cc2nc3cc(NC(=O)COc4ccc([N+](=O)[O-])cc4)ccc3n2C)CC1	?	0%	-5%	?	44	-17%
CN(C(=O)C1CCCO1)c1nnc(-c2cnccn2)s1 (configuration not stated)	-9%	2%	-14%	3.3µM*	35	6%
CCCN1C(C(=O)c2ccccc2)=C(OC(=O)COc2ccccc2)c2ccccc2S1(=O)=O	.	11µM*	.	.	-88*	.
CC(NC(=O)COC(=O)c1ccc(N(C)C)cc1)c1ccccc1 (configuration not stated)	12µM*	7%	-6%	9%	2	?
CNc1nc2cnc(Nc3ccccn3)cc2n1-c1cc(OC)c(OC)c(OC)c1	.	.	.	.	-4	.
